# Counter-ions that a name gives are not always drawn.
# Tested on: Drosophila S2 cl14 SmoIP sensor cells
# Assay: normalized SmoIP GFP fluorescence (untreated unstimulated = 0%, untreated Hh-stimulated = 100%); higher = more Smo activation sensor fluorescence
# Conditions: compound concentration: 2 uM, 24 h
# [1] = stimulation: Hh conditioned medium (+Hh)
# [2] = stimulation: mock conditioned medium (-Hh)
# 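Also: flow cytometry read-out as median GFP intensity of gated cells, compounds added 30 min before Hh-conditioned or mock medium, mock-treated cells serving as unstimulated baseline.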
Compound,normalized SmoIP GFP fluorescence [1] [%],normalized SmoIP GFP fluorescence [2] [%]
O=C(Nc1cccc(Cl)c1)c1ccccn1,105,-2.93
CC(=O)O/N=C1\C(=O)N(Cc2cc(Cl)ccc2Cl)c2ccc(Cl)cc21,106,-2.93
Oc1ccc(-c2nc(-c3ccc(F)cc3)c(-c3ccncc3)[nH]2)cc1,99.3,-1.34
COc1cc(N2CCC(N)CC2)ccc1Nc1ncc(Cl)c(-c2c[nH]c3ccccc23)n1,113,-2.48
CC(C)n1c(/C=C/[C@@H](O)C[C@@H](O)CC(=O)O)c(-c2ccc(F)cc2)c2ccccc21 [Fluvastatin-Sodium(Lescol],78.2,-7.6
CN1C2CCCC1CC(NC(=O)c1nn(C)c3ccccc13)C2 (stereo unspecified) [Granisetron-Hydrochloride],103,3.72
O=C(O)Cc1ccccc1Nc1c(Cl)cccc1Cl [Diclofenac-sodium],110,4.03
Cc1cncc(CN2CCC(=C3c4ccc(Cl)cc4CCc4cccnc43)CC2)c1 [rupatadine-fumarate],112,3.77
CNC(=O)c1cc(Oc2ccc(NC(=O)Nc3ccc(Cl)c(C(F)(F)F)c3)cc2)ccn1 [sorafenib],107,9.54
Cc1ccc(S(=O)(=O)c2ccc([N+](=O)[O-])o2)cc1,144,21.3
CN1CCc2c(c3ccccc3n2Cc2ccc(C(=O)NO)cc2)C1 [tubastatin-a-hcl],101,-1.83
CC(C)c1cc(-c2n[nH]c(=O)n2-c2ccc3c(ccn3C)c2)c(O)cc1O [ganetespib-sta-9090],103,-1.56
COc1cc2c(cc1OC)[C@@H]1Cc3ccc(OC)c(OC)c3CN1CC2 [rotundine],160,12.5
